Reference: PubChem BioAssay
Several values for one entry are separate records, joined by “and”; a condition that tells them apart may be missing. Equal entries are not always repeated. Activity calls are given as the source filed them. Unless noted, no rule for the calls is given here.

Key:
[1] = P. berghei load reduction in hepatocytes – cell-based, HepG2, luciferase luminescence, HepG2 viability, primary screen (AID 624349; in the data active = parasite load remaining mostly below about 12%, no sharp cut-off; inactive = mostly above about 10%;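 also: 100% = mean of DMSO negative control wells on the same plate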); settings: P. berghei liver stage in HepG2, luciferase luminescence, concentration not given here; parasite load remaining: stronger effect = lower value; viability: measured here: HepG2 viability without parasites
[2] = test system: Aerobactin synthetase IucA (Klebsiella pneumoniae); experiment: inhibition of K. pneumoniae IucA enzyme – biochemical, Tocris library, absorbance (AID 1345561); settings: purified IucA enzyme assay, absorbance (OD) read-out; stronger effect = lower value;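 tested at 8 µM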;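 also: 100% = enzyme without compound and 0% = no enzyme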
[3] = viability loss with induced miR-34 in A549 – imaging, A549 dox-inducible miR-34, nuclei and caspase counts, primary screen (AID 1347080;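 active = compounds whose cell count with miR-34 switched on is under 0.7 times the count with it off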); settings: A549 miR-34 inducible, Hoechst nuclei count, 48 h
[4] = MELAS cybrid and Rieske KO viability enhancers – cell-based, MELAS cybrids, Rieske KO mouse fibroblasts, CellTiter-Glo, primary screen (AID 1508586;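 active = mean z-score across replicates of 1.96 or higher in either the MELAS or the Rieske mutant cell line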;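 also: z relative to plate mean and SD of compound and empty wells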); settings: low glucose
[5] = galactose survival enhancers in mitochondrial complex I cybrids – cell-based, galactose medium, ATP luminescence, primary screen (AID 1645843;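 active = z-score of at least 1.8 in each of two replicates, scored against plate mean and spread of sample wells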;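 also: positive z means more ATP and so rescue of galactose-driven cybrid death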); settings: complex I mutant cybrid cells, 72 h, stronger effect = higher value
[6] = compounds altering circadian rhythm period length – cell-based, LOPAC library, luminescence reporter (AID 2774); settings: circadian reporter cells, at 7 µM, actives lie on both sides;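 also: values are relative to mean of DMSO wells on each plate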
[7] = test system: Hepatitis C virus NS3 helicase; experiment: blockers of NS3h binding to ssDNA – biochemical, fluorescence polarization, LOPAC1280 library, primary screen (AID 687035; in the data active = inhibition above about 37%); settings: Purified HCV NS3 helicase, Cy5-dT15 ssDNA binding fluorescence polarization; stronger effect = higher value; concentration not given here
[8] = compounds altering Cy5-DNA-NS3h complex signal – biochemical, LOPAC1280, artefact control for HCV NS3 helicase inhibitor project (AID 687037); settings: Cy5-DNA-NS3h complex fluorescence interference counterscreen
[9] = chitosan synthesis blockers in C. neoformans – flow cytometry, Cibacron Brilliant Red staining (AID 1347148); settings: Cryptococcus neoformans chitosan, stronger effect = lower value; at 10 µM unless noted;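 also: compound exposure lasted three days at 37 degrees C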
[10] = blockers of cellular phospholipid synthesis – cell-based, LOPAC library, screen 4, primary screen (AID 1347384); settings: animal cells, phospholipid biosynthesis inhibition screen; at 10 µM
[11] = compounds altering viability of human ES cells (AID 493140); settings: human embryonic stem cell survival screen; stronger effect = higher value;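 also: cells exposed to compounds for four days before counting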
[12] = stronger effect = lower value, cell number ratio, induced over uninduced
[13] = measured here: relative caspase fold change +Dox/-Dox
[14] = measured here: total cells with miR-34 induction, stronger effect = lower value
[15] = measured here: total cells without miR-34 induction
[16] = MELAS cybrid survival, CellTiter-Glo 48 h, stronger effect = higher value
[17] = Rieske KO mouse fibroblast survival, CellTiter-Glo 72 h

Row | SMILES | parasite load remaining [1] | viability [1] | remaining activity [2] | fold change [3, 12] | fold change [3, 13] | cell count [3, 14] | cell count [3, 15] | z-score [4, 16] | z-score [4, 17] | z-score [5] | period change [6] | inhibition [7] | fluorescence ratio (interference) [8] | fold fluorescence [9] | outcome [10] | survival [11]
1 | CN/C(=C/[N+](=O)[O-])NCCSCc1ccc(CN(C)C)o1 | 43.4% (inactive) and 51.6% (inactive) | 47.5% and 107% | 114% (inactive) | 0.9 (inactive) and 0.849 (inactive) and 0.891 (inactive) | 0.927 and 0.503 and 1.27 | 8480 and 7980 and 9140 | 9410 and 10300 | -0.0746 (inactive) and -0.291 (inactive) | -0.171 and 0.538 | -0.09 (inactive) and 0.3 (inactive) | – | – | – | – | – | –
2 | O=C(Nc1ccccc1)c1cc([N+](=O)[O-])ccc1Cl | – | – | 120% (inactive) | – | – | – | – | -0.372 (inactive) | 0.0531 | -0.715 (inactive) and -0.72 (inactive) | -0.23 h (inactive) | -5% (inactive) | 1 (inactive) | 3.58 [at 180.7 µM] (inactive) | inactive | –
3 | Cc1ccc(C(=O)Cn2c3c(sc2=N)CCCC3)cc1 | – | – | 107% (inactive) | – | – | – | – | 1.05 (inactive) | -0.573 | -0.225 (inactive) | – | – | – | 5.78 [at 174.6 µM] (inactive) | – | –
4 | CN(C)CCCSC(=N)N | 63.2% (inactive) | 78.8% | 105% (inactive) | 0.94 (inactive) and 0.947 (inactive) | 0.889 and 0.696 | 8690 and 7530 | 9240 and 7950 | 0.388 (inactive) | -0.104 | -0.34 (inactive) | – | – | – | – | – | 12 (inactive)
5 | O=[N+]([O-])c1cccc2c(Br)[nH]nc12 | – | – | 94.1% (inactive) | – | – | – | – | – | – | 1.04 (inactive) and -0.23 (inactive) | -0.085 h (inactive) | -1% (inactive) | 0.9 (inactive) | 16.8 [at 206.6 µM] (inactive) | inactive | –
6 | CCCn1c(=O)c(C)cn2nc(N)nc12 | – | – | 123% (inactive) | 0.963 (inactive) and 0.912 (inactive) | 2.19 and 0.621 | 10000 and 9600 | 10400 and 10500 | – | – | 0.8 (inactive) and -0.21 (inactive) | – | -2% (inactive) | 1 (inactive) | – | inactive | –
7 | Cc1ccc([N+](=O)[O-])cc1S(=O)(=O)N(C)C | – | – | 93.4% (inactive) | 0.957 (inactive) and 0.856 (inactive) | 1.62 and 1.47 | 9070 and 7620 | 9480 and 8900 | – | – | 0.32 (inactive) and -0.31 (inactive) | – | 0% (inactive) | 1 (inactive) | – | inactive | –
8 | c1ccc(C(NCc2cccnc2)(c2ccccc2)c2ccccc2)cc1 | – | – | 95% (inactive) | 1.09 (inactive) and 0.901 (inactive) | 1.48 and 1.53 | 7080 and 6130 | 6480 and 6800 | – | – | -1.03 (inactive) and -0.695 (inactive) | – | 0% (inactive) | 1 (inactive) | – | inactive | –
9 | Nc1ncnc2c1ncn2C1CCCO1 (stereo not drawn) | – | – | 110% (inactive) | 0.951 (inactive) and 0.846 (inactive) and 0.927 (inactive) | 1.64 and 1.08 and 0.781 | 9560 and 5440 and 8660 | 10100 and 6440 and 9350 | – | – | 0.435 (inactive) and -0.32 (inactive) | -0.01 h (inactive) | -1% (inactive) | 1 (inactive) | – | inactive | –
10 | Cc1cccc(C(=O)NCN2CCN(c3ccccc3C#N)CC2)c1 | – | – | 92.5% (inactive) | 0.97 (inactive) and 0.957 (inactive) | 0.725 and 1.8 | 9570 and 9300 | 9870 and 9720 | – | – | -0.125 (inactive) and 0.395 (inactive) | 0.095 h (inactive) | -3% (inactive) | 1 (inactive) | – | inactive | –
11 | Clc1ccc2c(c1)N=C(N1CCNCC1)c1ccccc1N2 | – | – | 102% (inactive) | 1.02 (inactive) and 0.994 (inactive) | 1.15 and 0.797 | 7100 and 7380 | 6990 and 7420 | – | – | -0.785 (inactive) and -0.84 (inactive) | – | -2% (inactive) | 1 (inactive) | – | inactive | –
12 | CC1CCN=C(N)S1 (stereo not drawn) | – | – | 103% (inactive) | 1.02 (inactive) and 0.923 (inactive) | 1.68 and 0.753 | 9440 and 8650 | 9270 and 9380 | – | – | 0.31 (inactive) and 1.27 (inactive) | -0.02 h (inactive) | -2% (inactive) | 1 (inactive) | – | inactive | –
